The supplement of paper PMC10981050
“And” between values parts separate entries of the source, which are not always exact repeats. Identical values can stand only once. Counter-ions that a name gives are not always drawn.

Key:
Assay in all cases: cell viability relative to vehicle control; higher = less cytotoxic
Conditions in all cases: 10 µM
K562 = system: K562
Procedure, shortened: (§1)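 Four leukaemia lines, as CRISPR-edited mutant clones and isogenic wild-type clones, were tested against Selleck bioactive, kinase and epigenetic probe libraries after removal of identity-inconsistent compounds. Cells were exposed to a single 10 µM dose for 48 h, and CellTiter-Glo luminescence was then read. Viability was calculated relative to the on-plate vehicle control.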

MARIMO = system: MARIMO
Procedure, shortened: as §1

MOLM14 = system: MOLM14
Procedure, shortened: as §1

OCI-AML2 = system: OCI-AML2
Procedure, shortened: as §1

Row | Compound | cell viability (K562; SRSF2 genotype: SRSF2 P95H/wt) | cell viability (K562; SRSF2 genotype: SRSF2 wt/wt) [%] | cell viability (MARIMO; SRSF2 genotype: SRSF2 P95H/wt) [%] | cell viability (MARIMO; SRSF2 genotype: SRSF2 wt/wt) [%] | cell viability (MOLM14; SRSF2 genotype: SRSF2 P95H/wt) [%] | cell viability (MOLM14; SRSF2 genotype: SRSF2 wt/wt) [%] | cell viability (OCI-AML2; SRSF2 genotype: P95H/wt) [%] | cell viability (OCI-AML2; SRSF2 genotype: wt/wt) [%]
1 | O=c1cc(-c2ccc(O)cc2)oc2c([C@@H]3OC[C@H](O)[C@H](O)[C@H]3O)c(O)c([C@@H]3O[C@H](CO)[C@@H](O)[C@H](O)[C@H]3O)c(O)c12 [Schaftoside] | 113% and 106% | 113 | 108 | 107 | 112 | 105 | 106 | 105
2 | CCCS(=O)(=O)Nc1ccc(F)c(C(=O)c2c[nH]c3ncc(-c4ccc(Cl)cc4)cc23)c1F [Vemurafenib (PLX4032, RG7204)] | 92.8% and 102% | 94.8 | 92.6 | 106 | 102 | 108 | 111 | 105
3 | COc1cc(Nc2ncc(F)c(Nc3ccc4c(n3)N(COP(=O)(O)O)C(=O)C(C)(C)O4)n2)cc(OC)c1OC [R788 (Fostamatinib)] | 65.8% and 65.1% | 59.4 | 63.8 | 57 | 3.63 | 6.37 | 11.3 | 21.2
4 | O=C(O)c1ccc(N2C(=O)C(=Cc3ccc(-c4ccc([N+](=O)[O-])cc4)o3)C=C2c2ccccc2)cc1 | 86.8% and 85.4% | 84.5 | 104 | 108 | 82.2 | 94 | 97.9 | 98.2
5 | O=C1C(=O)c2ccccc2C(O)=C1C1CCC(c2ccc(Cl)cc2)CC1 (centres undefined) [Atovaquone (Atavaquone)] | 87.9% and 81.8% | 79.7 | 87.9 | 95.8 | 84.7 | 88.7 | 84.8 | 90.1
6 | CCCCCCCCCCCCc1ccc(S(=O)(=O)Nc2nncs2)cc1 | 107% and 104% | 102 | 105 | 109 | 105 | 106 | 98.7 | 111
7 | O=C1CCC[C@@H]2[C@H]3CCC[N+]4([O-])CCC[C@@H](CN12)[C@@H]34 (some centres undefined) [Oxymatrine (Matrine N-oxide)] | 105% and 96.8% | 99 | 101 | 98.9 | 100 | 98.2 | 97.7 | 96.5
8 | CCOC(=O)Nc1ccc(NCc2ccc(F)cc2)nc1N [Flupirtine maleate] | 101% and 104% | 104 | 91.5 | 105 | 101 | 103 | 100 | 110
9 | Clc1ccccc1C(c1ccccc1)(c1ccccc1)n1ccnc1 [Clotrimazole (Canesten)] | 92.1% and 91.2% | 75.9 | 81.5 | 87.3 | 89.4 | 84.6 | 77.4 | 90
10 | Cn1c(=O)c(Oc2ccc(F)cc2F)cc2cnc(NC(CCO)CCO)nc21 | 91.7% and 92.6% | 90.4 | 98.9 | 97.2 | 92.2 | 99.8 | 96.2 | 92.2
11 | O=S(=O)(Cl)c1ccc(-c2ccccc2)cc1 [Biphenyl-4-sulfonyl chloride] | 109% and 104% | 107 | 99 | 100 | 108 | 105 | 105 | 113
12 | Cc1ccc(=O)n(-c2ccccc2)c1 [Pirfenidone] | 104% and 107% | 103 | 103 | 103 | 97.1 | 98.8 | 109 | 106
13 | CN(C)C(=N)NC(=N)N [Metformin hydrochloride (Glucophage)] | 108% | 110 | 108 | 110 | 105 | 104 | 102 | 116
14 | CN1C(CCl)Nc2cc(Cl)c(S(N)(=O)=O)cc2S1(=O)=O (centres undefined) [Methyclothiazide] | 92.4% and 91.5% | 98.4 | 96.5 | 100 | 90 | 97.4 | 96.3 | 99
15 | CN1C(=O)c2sccc2N(C)c2nc(Nc3ccc(S(N)(=O)=O)cc3)ncc21 | 14% and 30.1% | 63.4 | 22.4 | 25.9 | 5.5 | 3.55 | 8.63 | 10.6
16 | O=C1CC[C@@H](C(=O)N2CSC[C@H]2C(=O)O)N1 [Pidotimod] | 99.7% and 104% | 101 | 104 | 99.1 | 104 | 104 | 114 | 104
17 | COc1ccc(C[C@@H]2c3cc(OC)c(OC)cc3CC[N@+]2(C)CCC(=O)OCCCCCOC(=O)CC[N@@+]2(C)CCc3cc(OC)c(OC)cc3[C@H]2Cc2ccc(OC)c(OC)c2)cc1OC [Cisatracurium besylate (Nimbex)] | 93.3% and 95.8% | 92.4 | 79 | 94 | 70.7 | 93 | 99.5 | 111
18 | O=c1[nH]c2ccccc2n1CCN1CCN(c2cccc(C(F)(F)F)c2)CC1 [Flibanserin] | 89.2% and 98.9% | 91.8 | 96.9 | 110 | 101 | 102 | 91 | 108
19 | C=C[C@@](C)(/C=C/c1ccc(O)cc1)CCC=C(C)C [Bakuchiol] | 98.5% and 98.7% | 95.3 | 87.8 | 83 | 87.3 | 90.1 | 83.1 | 81.6

Row | Compound | cell viability (K562; SRSF2 genotype: SRSF2 P95H/wt) | cell viability (K562; SRSF2 genotype: SRSF2 wt/wt) [%] | cell viability (MARIMO; SRSF2 genotype: SRSF2 P95H/wt) [%] | cell viability (MARIMO; SRSF2 genotype: SRSF2 wt/wt) [%] | cell viability (MOLM14; SRSF2 genotype: SRSF2 P95H/wt) [%] | cell viability (MOLM14; SRSF2 genotype: SRSF2 wt/wt) [%] | cell viability (OCI-AML2; SRSF2 genotype: P95H/wt) [%] | cell viability (OCI-AML2; SRSF2 genotype: wt/wt) [%]
20 | CCCCCCCCCCCCCCCC(=O)O [Palmitic acid] | 99.6% and 104% | 98.5 | 96.4 | 114 | 100 | 103 | 95.6 | 114
21 | CC(C)c1cc(C(C)C)c(CC(=O)NS(=O)(=O)Oc2c(C(C)C)cccc2C(C)C)c(C(C)C)c1 [Avasimibe (CI-1011)] | 79.7% and 76.5% | 64.5 | 80.8 | 92.2 | 68.6 | 78.6 | 92.5 | 84.8
22 | Cn1cc(C[C@@H](N)C(=O)O)c2ccccc21 [Indoximod (NLG-8189)] | 95.8% and 103% | 95.7 | 98.4 | 103 | 103 | 98.9 | 102 | 104
23 | Cc1[nH]nc2ccc(-c3cncc(OC[C@@H](N)Cc4ccccc4)c3)cc12 | 31.9% and 28.5% | 26.3 | 7.82 | 5.76 | 0.2 | 0.05 | 0.26 | 6.55
24 | CC(C)(C)C(O)C(=Cc1ccc(Cl)cc1)n1cncn1 (centres undefined) [Uniconazole] | 95.8% and 99.3% | 96.5 | 92.2 | 101 | 93.9 | 105 | 93.8 | 91.2
25 | COc1ccc2ccc(=O)oc2c1CC=C(C)C [Osthole (Osthol)] | 97.5% and 91.7% | 90.1 | 94.2 | 93.2 | 88.7 | 94.3 | 93.2 | 95.5
26 | NCCOc1cc(C(=O)Nc2cc(OCCN)c3ccccc3n2)nc(C(=O)Nc2cc(OCCN)c3ccccc3n2)c1 [Pyridostatin Trifluoroacetate Salt] | 87.7% and 94.2% | 72.6 | 83.8 | 84.5 | 57.4 | 33.6 | 6.12 | 17.8
27 | CC1(C)CCC2(C(=O)O)C(O)CC3(C)C(=CCC4C5(C)CC(O)C(O)C(C)(CO)C5CCC43C)C2C1 (centres undefined) [Polygalacic acid] | 103% and 102% | 103 | 101 | 98.5 | 109 | 100 | 104 | 94.9
28 | Nc1c(Br)cc(Br)cc1CN[C@H]1CC[C@H](O)CC1 [Ambroxol] | 97.6% and 99.3% | 98.9 | 96.2 | 96.7 | 101 | 102 | 104 | 112
29 | CCCCOc1nc(N)c2c(n1)N(Cc1cccc(CN3CCCC3)c1)CC(=O)N2 | 86.2% and 92.1% | 90 | 87 | 91.3 | 97.2 | 93.4 | 97.4 | 90.6
30 | Cc1ccccc1CN1C2=NCCN2C(=O)C2=C1CCN(Cc1ccccc1)C2 [TIC10 analogue] | 98.2% and 97.9% | 95.9 | 104 | 104 | 103 | 103 | 88 | 101
31 | C[C@@H](c1ccc2nccn2c1)n1nnc2ncc(-c3cnn(C)c3)nc21 [Savolitinib(AZD6094, HMPL-504)] | 94.1% and 97.5% | 104 | 94.3 | 91 | 96.6 | 97.2 | 90.3 | 96.5
32 | CCN(CC)CCCC(C)Nc1c2ccc(Cl)cc2nc2ccc(OC)cc12 (centres undefined) [Quinacrine Dihydrochloride Dihydrate] | 2.28% and 4.46% | 2.17 | 1.66 | 2.15 | 0.54 | 0.64 | 0.59 | 0.97
33 | O=c1c(O)c(-c2ccc(O)c(O)c2)oc2cc(O)ccc12 [Fisetin (Fustel)] | 102% and 108% | 105 | 104 | 100 | 86.8 | 103 | 102 | 95.1
34 | O=C1NS(=O)(=O)c2ccccc21 [Saccharin] | 99% and 89.3% | 93.9 | 90.5 | 101 | 97.9 | 96.6 | 89.5 | 103
35 | CNC(CC(=O)O)C(=O)O [NMDA (N-Methyl-D-aspartic acid)] | 102% and 94.2% | 99.7 | 101 | 99.5 | 100 | 99 | 94.4 | 107
36 | CN(Cc1cnc2nc(N)nc(N)c2n1)c1ccc(C(=O)N[C@@H](CCC(=O)O)C(=O)O)cc1 [Abitrexate (Methotrexate)] | 99.8% and 103% | 45.1 | 93 | 93.5 | 103 | 74 | 99.2 | 96.9
37 | Nc1nc2c(ncn2COC(CO)CO)c(=O)[nH]1 [Ganciclovir] | 105% and 99.9% | 106 | 100 | 108 | 112 | 104 | 91.1 | 104
38 | CN(CC(=O)N(Cc1ccc(C2CCCCC2)cc1)c1ccc(C(=O)O)c(O)c1)S(=O)(=O)c1c(F)c(F)c(F)c(F)c1F | 38% and 23.1% | 13.9 | 57.8 | 28.6 | 0.63 | 0.38 | 1.74 | 5.48
